Only some compounds are listed: those with a hit (about 1.8% of all), similar ones and a draw of the others.
LANA-H2B inh: blocks KSHV LANA binding to histone H2A/H2B | Q9QR71 | cell-free LANA-H2A/H2B peptide, fluorescence polarization | inhibition, % (test concentration not listed) | actives 0.6% (n = 320,000); in the data active = inhibition mostly above about 10%, no sharp cut-off; inactive = mostly below about 6.7%
NOD2-RIPK2 inh: inhibitors of human NOD2-RIPK2 interaction. CHO BLA complementation NOD2-RIPK2, CCF4 ratio. actives 0.38% (n = 360,000). AID 624267. inhibition, % at 4.98 µM. O43353; in the data active = inhibition above about 21%;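 note: 0% = vehicle only and 100% = reference blocker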
TLR9-MyD88 block: inhibitors of human TLR9-MyD88 binding | Q9NR96+Q99836 | CHO BLA complementation TLR9-MyD88, CCF4 FRET ratio | inhibition, % at 4.98 µM | actives 0.21% (n = 340,000) | AID 504734;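 active = inhibition above the mean over all tested compounds plus 3 SD, cut at about 21% in these data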;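 note: 0% = DMSO only wells and 100% = clavulanate BLA inhibitor control wells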
Rtt109 Vps75: inhibitors of Candida albicans Rtt109/Vps75 histone acetyltransferase; Q5AAJ8; purified Rtt109/Vps75, ThioGlo CoA-SH fluorescence, 4 h; inhibition, % at 34.9 µM; actives 0.16% (n = 330,000);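 active = inhibition of at least 50% in every replicate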
HTR2A ag: mouse HTR2A agonism via beta-arrestin recruitment; CHO-K1 mHTR2A beta-arrestin complementation, luminescence; percent of 30 µM serotonin response; actives 0.66% (n = 360,000); activation, % at 7.6 µM;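 active = activation above a run cutoff, the mean activation of all tested compounds plus 3 SD, cut at about 14% in these data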;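 note: 0% = plate median of compound wells and 100% = 30 µM serotonin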
TLR4-MyD88 BLA: TLR4-MyD88 interaction inhibition in cells. O00206+Q99836. HeLa CL3-4 TLR4/MyD88 BLA complementation, FRET ratio. inhibition, % at 8.4 µM. actives 0.18% (n = 200,000); in the data active = inhibition above about 25%;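 note: 0% = vehicle and 100% = reference inhibitor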
Target sequence (O00206 whole entry, looked up): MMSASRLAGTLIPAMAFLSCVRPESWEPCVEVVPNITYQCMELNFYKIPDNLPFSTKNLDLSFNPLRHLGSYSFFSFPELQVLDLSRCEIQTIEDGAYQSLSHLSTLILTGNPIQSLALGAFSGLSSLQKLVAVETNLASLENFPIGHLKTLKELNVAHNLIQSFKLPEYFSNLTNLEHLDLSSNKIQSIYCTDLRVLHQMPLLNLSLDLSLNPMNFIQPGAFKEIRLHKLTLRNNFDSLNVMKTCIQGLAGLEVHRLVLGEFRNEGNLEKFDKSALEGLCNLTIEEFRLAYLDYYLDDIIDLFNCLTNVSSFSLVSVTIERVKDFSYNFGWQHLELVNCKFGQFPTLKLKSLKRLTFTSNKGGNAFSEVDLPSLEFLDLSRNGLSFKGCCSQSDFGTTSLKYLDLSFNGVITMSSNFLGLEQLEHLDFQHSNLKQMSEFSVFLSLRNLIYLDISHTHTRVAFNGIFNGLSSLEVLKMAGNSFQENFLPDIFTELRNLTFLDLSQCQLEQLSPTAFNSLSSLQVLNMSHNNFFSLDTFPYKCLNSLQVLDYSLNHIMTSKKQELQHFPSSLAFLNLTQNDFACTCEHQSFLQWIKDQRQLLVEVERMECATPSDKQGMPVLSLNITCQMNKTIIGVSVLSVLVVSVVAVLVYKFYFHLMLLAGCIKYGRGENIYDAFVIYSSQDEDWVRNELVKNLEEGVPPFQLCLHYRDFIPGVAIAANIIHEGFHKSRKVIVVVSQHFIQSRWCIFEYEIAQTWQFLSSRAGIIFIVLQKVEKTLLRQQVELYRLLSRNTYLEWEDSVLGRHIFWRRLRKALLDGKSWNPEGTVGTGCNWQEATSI
Target sequence (Q99836 whole entry, looked up): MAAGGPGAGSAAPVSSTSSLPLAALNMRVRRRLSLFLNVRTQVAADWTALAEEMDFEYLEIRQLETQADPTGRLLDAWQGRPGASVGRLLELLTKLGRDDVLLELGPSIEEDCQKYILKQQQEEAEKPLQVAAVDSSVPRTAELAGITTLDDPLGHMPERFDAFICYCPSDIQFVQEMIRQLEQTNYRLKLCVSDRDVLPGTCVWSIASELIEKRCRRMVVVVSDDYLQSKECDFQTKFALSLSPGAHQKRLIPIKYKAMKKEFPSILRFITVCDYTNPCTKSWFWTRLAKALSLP
Numbers without * were called inactive.

CC1C/C(=C/c2ccncc2)C(=O)/C(=C/c2ccncc2)C1 (stereo unspecified) was read as LANA-H2B inh 0, NOD2-RIPK2 inh 6, TLR9-MyD88 block -2, Rtt109 Vps75 0, HTR2A ag 6 and TLR4-MyD88 BLA 6.
N#Cc1ccc(C(C(=O)Nc2ccc3c(c2)OCCO3)n2c(=O)c(-c3ccco3)nc3ccccc32)cc1 (stereo unspecified) was read as NOD2-RIPK2 inh -12 and HTR2A ag -5.
COCCNC(=O)C(c1ccc(O)cc1)N(Cc1ccccc1)C(=O)CCC(=O)Nc1ccccn1 (stereo unspecified) was read as LANA-H2B inh -7, NOD2-RIPK2 inh 0, TLR9-MyD88 block -8, Rtt109 Vps75 58* and HTR2A ag -3.
Screening O=C(NCc1ccc(Br)cc1)OC1CC2CC1[C@H]1CCCCN1C2=O (stereo partly specified) returned NOD2-RIPK2 inh -1 and HTR2A ag 2.
`COc1ccc(-c2ccc(CCC(=O)O)o2)cc1` gave LANA-H2B inh -1, NOD2-RIPK2 inh -8, TLR9-MyD88 block 8, Rtt109 Vps75 58*, HTR2A ag 8 and TLR4-MyD88 BLA -12.
CCN(CC)c1ccc(N=Cc2cc(Br)ccc2O)cc1 was read as LANA-H2B inh 3, NOD2-RIPK2 inh 2, TLR9-MyD88 block -11, Rtt109 Vps75 59*, HTR2A ag 6 and TLR4-MyD88 BLA 0.
For CCOc1ccc(CCN2C(=O)C(=O)N([C@@H](CC(C)C)CN3CCC[C@H]3CN3C(=O)C(=O)NC[C@@H]3Cc3ccccc3)C[C@@H]2Cc2ccc(O)cc2)cc1 the results were NOD2-RIPK2 inh -7 and HTR2A ag 3.
For CCC1=CC(c2ccccc2)n2ncnc2N1 (stereo unspecified) the results were LANA-H2B inh -1, NOD2-RIPK2 inh 6, TLR9-MyD88 block -16, Rtt109 Vps75 -5 and HTR2A ag -9.
For CN(C)c1ccc(-c2csc(C(C)(O)c3ccc(F)c(F)c3)n2)cc1 (stereo unspecified) the results were NOD2-RIPK2 inh -3 and HTR2A ag -7.
`CC(C)(C)c1ccccc1NC(=O)c1ccc(-n2cncn2)c([N+](=O)[O-])c1` gave NOD2-RIPK2 inh -1, TLR9-MyD88 block 8, Rtt109 Vps75 -3 and HTR2A ag -5.
Screening CCNC(=O)C1CCCN(C(=O)c2ccc(C#N)cc2)CC1 (stereo unspecified) returned NOD2-RIPK2 inh 0 and HTR2A ag 4.
For O=C(c1cccc(Cl)c1)N1CCC(=O)N([C@H](COCc2cccc(Cl)c2)Cc2ccccc2)CC1 the results were NOD2-RIPK2 inh 2 and HTR2A ag 0.
Screening COc1cccc(/C=C2/Sc3ccc(C(=O)NCCN4CCCC4)cc3NC2=O)c1 returned LANA-H2B inh -3, NOD2-RIPK2 inh 0, TLR9-MyD88 block 5, Rtt109 Vps75 55* and HTR2A ag -11.
`COC(=O)c1ccccc1-c1ccc(/C=N/NC(=O)c2cc3ccccc3o2)o1` gave LANA-H2B inh -4, NOD2-RIPK2 inh 3, TLR9-MyD88 block 2, Rtt109 Vps75 -5, HTR2A ag -6 and TLR4-MyD88 BLA -12.
For CCOC(=O)Cc1cn(C(=O)OC(C)(C)C)c2ccccc12 the results were LANA-H2B inh 2, NOD2-RIPK2 inh -7, TLR9-MyD88 block -9, Rtt109 Vps75 6 and HTR2A ag 0.
`Cc1cccc(C(=O)Nc2ccnc(-c3ccncc3)n2)c1` gave LANA-H2B inh -5, NOD2-RIPK2 inh -8, TLR9-MyD88 block -4, Rtt109 Vps75 1, HTR2A ag 3 and TLR4-MyD88 BLA -6.
COc1ccc(-c2nc(-c3cccs3)no2)cc1 was read as LANA-H2B inh 3, NOD2-RIPK2 inh -3, TLR9-MyD88 block -7, Rtt109 Vps75 52* and HTR2A ag -3.
Screening COc1ccc(NC(=O)Nc2ccc3c(c2)C(=O)N([C@H](C)CO)C[C@H](C)[C@@H](CN(C)S(=O)(=O)c2ccccc2)O3)cc1 returned LANA-H2B inh 4, NOD2-RIPK2 inh 0, TLR9-MyD88 block -3, Rtt109 Vps75 2 and HTR2A ag 7.

Screening data (PubChem BioAssay)
